Columns and labels:
Details in all cases: Compound Concentration (nM):1000
JNK1 = tested on: T1, JNK1
T1 construct: gene MAPK8

JNK2 = tested on: T2, JNK2
T2 construct: gene MAPK9

JNK3 = tested on: T3, JNK3
T3 construct: gene MAPK10

KIT(A829P) = tested on: KIT(A829P)
KIT(D816H) = tested on: KIT(D816H)
KIT(D816V) = tested on: KIT(D816V)
KIT(L576P) = tested on: KIT(L576P)
KIT(V559D) = tested on: KIT(V559D)
KIT(V559D,T670I) = tested on: KIT(V559D,T670I)
KIT(V559D,V654A) = tested on: KIT(V559D,V654A)
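Further: KINOMEscan scanMAX binding as percent activity remaining versus control; lower means stronger binding.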

Row | Compound | Percent Control (JNK1) [%] | Percent Control (JNK2) [%] | Percent Control (JNK3) [%] | Percent Control (KIT(A829P)) [%] | Percent Control (KIT(D816H)) [%] | Percent Control (KIT(D816V)) [%] | Percent Control (KIT(L576P)) [%] | Percent Control (KIT(V559D)) [%] | Percent Control (KIT(V559D,T670I)) [%] | Percent Control (KIT(V559D,V654A)) [%]
1 | CC(C)COC(=O)c1ccc2c(c1)/C(=C/Nc1ccc(S(N)(=O)=O)cc1)C(=O)N2 [GW416981X] | 44 | 65 | 71 | 53 | 20 | 22 | 57 | 100 | 100 | 100
2 | COc1ccccc1-c1cc(/C=C2\C(=O)Nc3ncc(Br)cc32)cc(Br)c1O [GW442130X] | 52 | 43 | 30 | 100 | 100 | 100 | 76 | 65 | 100 | 62
3 | CC1=C(C(=O)Nc2ccc3[nH]ncc3c2)C(c2ccc(Cl)c(Cl)c2)CC(=O)N1 (centres unmarked) [GSK299115A] | 84 | 73 | 77 | 79 | 78 | 94 | 100 | 100 | 94 | 100
4 | Cl.O=S1CCN(Cc2ccc(-c3ccc4ncnc(Nc5ccc(OCc6ccccc6)c(F)c5)c4c3)o2)CC1 [GW576924A] | 100 | 100 | 100 | 100 | 100 | 100 | 100 | 100 | 94 | 100
5 | COc1cc(C=NNc2ncnc3c2cnn3-c2ccccc2)ccc1O [GW513184X] | 99 | 94 | 82 | 100 | 84 | 40 | 17 | 35 | 65 | 74
6 | Cl.O=C(O[C@H]1CN[C@H](C#Cc2cc3ncnc(Nc4ccc5c(cnn5Cc5ccccc5)c4)c3s2)C1)N1CCOCC1 [GSK200398A] | 90 | 91 | 88 | 100 | 69 | 100 | 100 | 100 | 87 | 100
7 | COC(=O)Nc1nc2ccc(Oc3ccc(NC(=O)Nc4cc(C(F)(F)F)ccc4F)cc3)cc2s1.Cl [GW693917A] | 87 | 60 | 79 | 1.9 | 39 | 61 | 0 | 0.2 | 2.5 | 20
8 | O=C1Nc2ccc(C(=O)c3ccco3)cc2C1=Cc1cc(Cl)c(O)c(Cl)c1 [GW406108X] | 64 | 70 | 64 | 83 | 69 | 81 | 38 | 52 | 78 | 100
9 | CC1=C(C(=O)Nc2ccc3[nH]ncc3c2)C(c2ccc3ccccc3c2)CC(=O)N1 (centres unmarked) [GSK270822A] | 78 | 80 | 82 | 55 | 70 | 78 | 71 | 72 | 84 | 98
10 | CCc1ccc(Oc2nccc(-c3c(-c4ccc(F)cc4)ncn3C3CCNCC3)n2)cc1 [SB-242719] | 65 | 15 | 17 | 94 | 73 | 100 | 85 | 95 | 94 | 74
11 | COc1cc(C)c(N(C)C(=O)CN(C)C)cc1Nc1nc(Nc2cccc(F)c2C(N)=O)c2cc[nH]c2n1 [GSK2219385] | 88 | 74 | 83 | 100 | 60 | 81 | 100 | 100 | 100 | 93
12 | CCS(=O)(=O)c1ccc(OC)c(Nc2ncc(-c3cccc(F)c3)o2)c1 [GW621970X] | 69 | 92 | 94 | 63 | 51 | 39 | 3 | 4.8 | 35 | 90
13 | CCn1c(-c2nonc2N)nc2c(C#CC(C)(C)O)nc(OCCNC)cc21.Cl [GSK949675] | 97 | 100 | 96 | 98 | 22 | 13 | 100 | 100 | 100 | 100
14 | NS(=O)(=O)c1ccc(Nc2ncc(-c3ccccc3)o2)cc1 [GW572399X] | 64 | 100 | 99 | 92 | 100 | 100 | 37 | 26 | 92 | 100
15 | CN1CCN(C(=O)c2ccc(NC(=O)Nc3ccc(N(C)c4ccnc(Nc5ccc(CS(C)(=O)=O)cc5)n4)cc3)cc2)CC1.Cl [GW830263A] | 5.5 | 19 | 8.6 | 0 | 27 | 23 | 0 | 0 | 0.1 | 9.1
16 | NS(=O)(=O)c1ccc(N/N=C2\C(=O)Nc3ccc(C(=O)NCCc4c[nH]cn4)cc32)cc1 [GW300660X] | 61 | 89 | 96 | 85 | 41 | 94 | 100 | 100 | 100 | 100
17 | CN(C)c1cc2c(Nc3ccc4c(cnn4Cc4ccccc4)c3)ncnc2cn1 [GW282974X] | 87 | 92 | 82 | 70 | 62 | 90 | 100 | 100 | 96 | 100
18 | COc1ccc2[nH]c3c4[nH]c5ccc(OC)cc5c4c4c(c3c2c1)C(=O)NC4=O [GW296115X] | 82 | 55 | 31 | 15 | 6.6 | 1.7 | 8.2 | 9 | 49 | 66
19 | COc1ccc2c(-c3ccnc(Nc4cccc(OC(F)(F)F)c4)n3)cnn2n1 [GW810372X] | 22 | 60 | 41 | 83 | 77 | 87 | 88 | 88 | 86 | 100
20 | CN(C)CCNC(=O)Nc1ccc(N(C)c2ccnc(Nc3ccc(CS(C)(=O)=O)cc3)n2)cc1.Cl [GW830900A] | 43 | 65 | 55 | 31 | 45 | 52 | 0 | 0 | 14 | 72

Reference: publication PMC7826789 (International Journal of Molecular Sciences, 2021)
